Key:
Conditions in all cases: concentration: 1 μM, replicates: in singlicate; n = 1
PIM1 = tested on: PIM1
PIM2 = tested on: PIM2
PIM3 = tested on: PIM3
PIP5K1A = tested on: PIP5K1A
PIP5K1C = tested on: PIP5K1C
PIP5K2B = tested on: PIP5K2B
PIP5K2C = tested on: T1, PIP5K2C
T1 construct: gene PIP4K2C

PKAC-alpha = tested on: T2, PKAC-alpha
T2 construct: gene PRKACA

PKAC-beta = tested on: T3, PKAC-beta
T3 construct: gene PRKACB

PKMYT1 = tested on: PKMYT1
PKN1 = tested on: PKN1
PKN2 = tested on: PKN2
PLK1 = tested on: PLK1
PLK2 = tested on: PLK2
PLK3 = tested on: PLK3
PLK4 = tested on: PLK4
PRKCD = tested on: PRKCD
PRKCE = tested on: PRKCE
PRKCH = tested on: PRKCH
PRKCI = tested on: PRKCI
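Further: KINOMEscan kinase panel screen.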

Compound: C[C@@H]1CCCCN1c1cc(-c2ccc3c(N)n[nH]c3c2)nc(N)n1 [GSK2258759]
- %Inh (PIM1): 0%
- %Inh (PIM2): 0%
- %Inh (PIM3): 7%
- %Inh (PIP5K1A): 0%
- %Inh (PIP5K1C): 44%
- %Inh (PIP5K2B): 4%
- %Inh (PIP5K2C): 0%
- %Inh (PKAC-alpha): 0%
- %Inh (PKAC-beta): 0%
- %Inh (PKMYT1): 2%
- %Inh (PKN1): 6%
- %Inh (PKN2): 0%
- %Inh (PLK1): 0%
- %Inh (PLK2): 0%
- %Inh (PLK3): 0%
- %Inh (PLK4): 42%
- %Inh (PRKCD): 0%
- %Inh (PRKCE): 0%
- %Inh (PRKCH): 0%
- %Inh (PRKCI): 22%

Compound: Cl.c1ccc(-c2n[nH]cc2-c2ccnc(-c3ccc(CN4CCOCC4)cc3)c2)nc1 [GW776245]
- %Inh (PIM1): 13%
- %Inh (PIM2): 13%
- %Inh (PIM3): 15%
- %Inh (PIP5K1A): 0%
- %Inh (PIP5K1C): 27%
- %Inh (PIP5K2B): 30%
- %Inh (PIP5K2C): 0%
- %Inh (PKAC-alpha): 10%
- %Inh (PKAC-beta): 13%
- %Inh (PKMYT1): 0%
- %Inh (PKN1): 0%
- %Inh (PKN2): 0%
- %Inh (PLK1): 17%
- %Inh (PLK2): 0%
- %Inh (PLK3): 4%
- %Inh (PLK4): 0%
- %Inh (PRKCD): 11%
- %Inh (PRKCE): 0%
- %Inh (PRKCH): 0%
- %Inh (PRKCI): 48%

Compound: O=C(Nc1n[nH]c2cc(-c3cccc(F)c3F)ccc12)C1CC1 [SB-733894]
- %Inh (PIM1): 8%
- %Inh (PIM2): 0%
- %Inh (PIM3): 32%
- %Inh (PIP5K1A): 0%
- %Inh (PIP5K1C): 0%
- %Inh (PIP5K2B): 0%
- %Inh (PIP5K2C): 0%
- %Inh (PKAC-alpha): 0%
- %Inh (PKAC-beta): 0%
- %Inh (PKMYT1): 40%
- %Inh (PKN1): 39%
- %Inh (PKN2): 6%
- %Inh (PLK1): 0%
- %Inh (PLK2): 26%
- %Inh (PLK3): 13%
- %Inh (PLK4): 22%
- %Inh (PRKCD): 7%
- %Inh (PRKCE): 0%
- %Inh (PRKCH): 0%
- %Inh (PRKCI): 21%

Compound: Cc1c(O)cccc1Nc1ccnc2ccc(C(F)(F)F)cc12.Cl [GW466413]
- %Inh (PIM1): 8%
- %Inh (PIM2): 0%
- %Inh (PIM3): 0%
- %Inh (PIP5K1A): 32%
- %Inh (PIP5K1C): 11%
- %Inh (PIP5K2B): 0%
- %Inh (PIP5K2C): 30%
- %Inh (PKAC-alpha): 0%
- %Inh (PKAC-beta): 3%
- %Inh (PKMYT1): 39%
- %Inh (PKN1): 0%
- %Inh (PKN2): 0%
- %Inh (PLK1): 0%
- %Inh (PLK2): 0%
- %Inh (PLK3): 0%
- %Inh (PLK4): 0%
- %Inh (PRKCD): 0%
- %Inh (PRKCE): 0%
- %Inh (PRKCH): 28%
- %Inh (PRKCI): 0%

Compound: Cc1csc(-c2nc(Nc3ccncc3)c3ccccc3n2)n1 [GW869640]
- %Inh (PIM1): 31%
- %Inh (PIM2): 0%
- %Inh (PIM3): 17%
- %Inh (PIP5K1A): 0%
- %Inh (PIP5K1C): 29%
- %Inh (PIP5K2B): 2%
- %Inh (PIP5K2C): 2%
- %Inh (PKAC-alpha): 14%
- %Inh (PKAC-beta): 44%
- %Inh (PKMYT1): 16%
- %Inh (PKN1): 0%
- %Inh (PKN2): 23%
- %Inh (PLK1): 51%
- %Inh (PLK2): 40%
- %Inh (PLK3): 31%
- %Inh (PLK4): 24%
- %Inh (PRKCD): 21%
- %Inh (PRKCE): 37%
- %Inh (PRKCH): 0%
- %Inh (PRKCI): 30%
